Assay results: PubChem BioAssay (NCI)
About 79,000 compounds went through this panel and 15% of them were active in at least one assay; those are over-represented in the sample as a whole. Unmarked numbers belong to inactive results. The source made the active and inactive calls. Cut-off read from the data, not from the text of the source: active = growth inhibition above about 70%; inactive = the rest.

What was measured:
[1] = NCI Yeast Anticancer Drug Screen. Data for the rad52 strain (AID 147);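 note: 0% = growth of vehicle-treated control cultures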; conditions: S. cerevisiae rad52 mutant growth inhibition, hits give high values
In short: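 The repair-mutant yeast strain was incubated with compounds, then growth was read and inhibition derived relative to vehicle.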

[2] = NCI Yeast Anticancer Drug Screen. Data for the wt1 strain (AID 149);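 note: 0% = growth of vehicle-treated wt1 cultures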; conditions: S. cerevisiae wt1 strain (SPY 50644) growth inhibition, hits give high values
In short: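 Using yeast strain wt1, compound-induced growth inhibition was determined against vehicle-treated cultures.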

[3] = NCI Yeast Anticancer Drug Screen. Data for the rad50EPP+ strain (AID 151);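 note: 0% = growth of vehicle-treated control cultures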; conditions: S. cerevisiae rad50 mutant strain, hits give high values
In short: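 Vehicle-normalised growth inhibition; rad50EPP+ yeast strain, altered in DNA damage repair, compound-treated.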

[4] = NCI Yeast Anticancer Drug Screen. Data for the rad50 strain (AID 155);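 note: 0% = growth of vehicle-only cultures of the same strain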; conditions: S. cerevisiae rad50 strain growth inhibition, hits give high values
In short: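 Relative growth inhibition (compound vs vehicle) was measured in yeast with a defined repair-gene alteration.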

[5] = NCI Yeast Anticancer Drug Screen. Data for the mec2-1 strain (AID 157); conditions: S. cerevisiae mec2-1 strain, hits give high values
In short: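 Mutant yeast (mec2-1) grown with compound; growth inhibition relative to vehicle control reported.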

[6] = NCI Yeast Anticancer Drug Screen. Data for the rad14 strain (AID 159);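 note: 0% = growth of vehicle-treated control cultures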; conditions: S. cerevisiae rad14 strain growth inhibition, hits give high values
In short: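 Screen for anticancer potential: a yeast strain altered in DNA damage repair is grown with compound, and reduced growth is quantified against vehicle controls.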

[7] = NCI Yeast Anticancer Drug Screen. Data for the sgs1 mgt1 strain (AID 161);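 note: 0% = growth of cultures given vehicle only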; conditions: S. cerevisiae sgs1 mgt1 strain, hits give high values
In short: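 Compounds are added to genetically altered yeast, and growth is compared with cultures given vehicle alone to give percent inhibition.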

[8] = NCI Yeast Anticancer Drug Screen. Data for the CLN2oe strain (AID 163);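 note: 0% = growth of vehicle-only control cultures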; conditions: S. cerevisiae CLN2oe strain, hits give high values
In short: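 Compounds are applied to yeast harbouring a defined cell-cycle control change; reduced growth compared with vehicle-treated controls gives the value.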

[9] = NCI Yeast Anticancer Drug Screen. Data for the cln2 rad14 strain (AID 165);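 note: 0% = growth equal to vehicle treated cultures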; conditions: S. cerevisiae cln2 rad14 strain, hits give high values
In short: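 Readout is yeast growth inhibition versus vehicle-treated controls, using a strain with cln2 and rad14 alterations exposed to compound.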

[10] = NCI Yeast Anticancer Drug Screen. Data for the bub3 strain (AID 167); conditions: S. cerevisiae bub3 mutant strain, hits give high values
In short: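 Screening used yeast with an engineered genetic alteration affecting cell cycle control. Compound-exposed cultures were compared with vehicle cultures, and reduced growth was taken as inhibition.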

[11] = NCI Yeast Anticancer Drug Screen. Data for the mlh1 strain (AID 171);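 note: 0% = growth of vehicle-treated control cultures of the same strain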; conditions: S. cerevisiae mlh1 strain growth inhibition, hits give high values
In short: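 Measured: yeast growth. Reference: vehicle-treated controls. Organism: strain with a defined alteration affecting DNA damage repair or cell cycle control, treated with compound.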

[12] = NCI Yeast Anticancer Drug Screen. Data for the sgs1 strain (AID 173);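 note: 0% = growth of vehicle-only control cultures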; conditions: S. cerevisiae sgs1 mutant, hits give high values
In short: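 Each compound was added to cultures of the altered yeast strain. Growth was recorded, and inhibition was derived by comparison with vehicle controls.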

[13] = NCI Yeast Anticancer Drug Screen. Data for the mlh1 rad18 strain (AID 175); conditions: S. cerevisiae mlh1 rad18 strain growth inhibition, hits give high values
In short: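 Genetically defined yeast (DNA repair-deficient) exposed to compounds; growth inhibition determined relative to vehicle.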

[14] = at 5.0 µM (retest, dose inferred, filed as 0.5)
[15] = at 50.0 µM (retest, dose inferred, filed as 5.0)

CCS(=O)(=O)[O][Sn]([CH2]C)([CH2]C)[O]S(=O)(=O)CC
growth inhibition ([1]; at 1.2 µM): -49%
growth inhibition ([1]; at 3.7 µM): -43%
growth inhibition ([1]; at 11.0 µM): -29%
growth inhibition ([1]; at 33.0 µM): -15%
growth inhibition ([1]; at 100.0 µM): 50%
growth inhibition ([2]; at 1.2 µM): -47%
growth inhibition ([2]; at 3.7 µM): -43%
growth inhibition ([2]; at 11.0 µM): -39%
growth inhibition ([2]; at 33.0 µM): -25%
growth inhibition ([2]; at 100.0 µM): 61%
growth inhibition ([3]; at 1.2 µM): -47%
growth inhibition ([3]; at 3.7 µM): -43%
growth inhibition ([3]; at 11.0 µM): -51%
growth inhibition ([3]; at 33.0 µM): -33%
growth inhibition ([3]; at 100.0 µM): -35%
growth inhibition ([4]; at 1.2 µM): -4%
growth inhibition ([4]; at 3.7 µM): -19%
growth inhibition [4, 14]: 21%
growth inhibition ([4]; at 11.0 µM): 2%
growth inhibition ([4]; at 33.0 µM): -14%
growth inhibition [4, 15]: 68%
growth inhibition ([4]; at 50.0 µM): 48.5%
growth inhibition ([4]; at 100.0 µM): 56%
growth inhibition ([5]; at 1.2 µM): -5%
growth inhibition ([5]; at 3.7 µM): 3%
growth inhibition [5, 14]: 6%
growth inhibition ([5]; at 11.0 µM): 3%
growth inhibition ([5]; at 33.0 µM): 23%
growth inhibition [5, 15]: 85% (active)
growth inhibition ([5]; at 50.0 µM): 77% (active)
growth inhibition ([5]; at 100.0 µM): 69%
growth inhibition ([6]; at 1.2 µM): -2%
growth inhibition ([6]; at 3.7 µM): 4%
growth inhibition ([6]; at 11.0 µM): 4%
growth inhibition ([6]; at 33.0 µM): 10%
growth inhibition ([6]; at 100.0 µM): 34%
growth inhibition [7, 14]: 15%
growth inhibition [7, 15]: 69%
growth inhibition ([7]; at 50.0 µM): 42.2%
growth inhibition ([8]; at 1.2 µM): -18%
growth inhibition ([8]; at 3.7 µM): -45%
growth inhibition ([8]; at 11.0 µM): -33%
growth inhibition ([8]; at 33.0 µM): -35%
growth inhibition ([8]; at 100.0 µM): 54%
growth inhibition [9, 14]: 2%
growth inhibition [9, 15]: 32%
growth inhibition ([9]; at 50.0 µM): 67%
growth inhibition ([10]; at 1.2 µM): -5%
growth inhibition ([10]; at 3.7 µM): -9%
growth inhibition [10, 14]: 1%
growth inhibition ([10]; at 11.0 µM): -8%
growth inhibition ([10]; at 33.0 µM): -1%
growth inhibition [10, 15]: 72% (active)
growth inhibition ([10]; at 50.0 µM): 55.7%
growth inhibition ([10]; at 100.0 µM): 55%
growth inhibition ([11]; at 1.2 µM): 1%
growth inhibition ([11]; at 3.7 µM): 5%
growth inhibition ([11]; at 11.0 µM): 16%
growth inhibition ([11]; at 33.0 µM): 28%
growth inhibition ([11]; at 100.0 µM): 52%
growth inhibition ([12]; at 1.2 µM): -4%
growth inhibition ([12]; at 3.7 µM): -9%
growth inhibition ([12]; at 11.0 µM): -3%
growth inhibition ([12]; at 33.0 µM): 7%
growth inhibition ([12]; at 100.0 µM): 51%
growth inhibition [13, 14]: 44%
growth inhibition [13, 15]: 87% (active)
growth inhibition ([13]; at 50.0 µM): 59.6%
